Among all 330,000 compounds or so, about 960 (0.29%) were called active. The sample holds actives, similar compounds and a random draw of the others, so the mix is not that of the screen.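 The calls were made as follows: active = compounds whose signal lies at least 3.5 SD above the mean of all wells on their plate; inactive = the rest.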
assay: small molecules increasing insulinoma cell replication – ATP luminescence, uHTS, primary screen (AID 2380); details: MIN6 cells proliferation, ATPlite luminescence, 48 h; at 10 µM; active compounds read high; 100% = growth in 10% serum; cells starved in 0.2% serum;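 also: 0% = DMSO-treated cells in low-serum medium and 100% = 10% serum control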

SMILES | proliferation
CC(=O)CC(CC(=O)NC1CCCCC1)c1ccccc1 (stereo not drawn) | 0.52% (inactive)
CN1C(=O)[C@H]2[C@@H](C3CC3)N3C(=O)CN(Cc4ccccc4)C(=O)[C@@]3(C)[C@H]2C1=O | 3.27% (inactive)
COc1ccccc1OCc1ccc(C(=O)NC(C)c2ccccc2)o1 (stereo not drawn) | 0.18% (inactive)
CCN1C(=O)[C@@H]2[C@@H](c3ccc(-c4ccccc4)cc3)N3CCCC[C@@]3(C(=O)OC)[C@@H]2C1=O | -7.4% (inactive)
COc1ccc(NC(=O)CNc2cc(S(=O)(=O)N3CCOCC3)ccc2N2CCOCC2)c(OC)c1 | -0.63% (inactive)
CC(C)Cc1nc(Nc2ccc(S(=O)(=O)N3CCCC3)cc2)c2nnn(Cc3ccccc3)c2n1 | -0.74% (inactive)
CC(=O)c1cnc(-c2ccccc2)s1 | 8.82% (active)
Cc1cc(C)c(S(=O)(=O)NCC2CCC(C(=O)NCc3ccc4c(c3)OCO4)CC2)c(C)c1 (stereo not drawn) | -1.16% (inactive)
Cc1ccc(OCC(=O)Nc2ccc(NC(=O)c3cccs3)cc2)c(C)c1 | 0% (inactive)
CNc1[nH]ncc1[N+](=O)[O-] | 3.19% (inactive)
O=S(=O)(NCCc1ccc(F)cc1)c1cccc2cccnc12 | 3.17% (inactive)
CCn1c(=O)n(CC)c2cc(N3CCCC3)c(NC(=O)c3ccccc3Br)cc21 | 13.7% (active)
Cc1cc(NC(=O)COn2nnc3ccccc32)no1 | -1.01% (inactive)
COc1ccc(N2CCN(C(CNS(=O)(=O)c3ccc(C)cc3)c3ccccc3)CC2)cc1 (stereo not drawn) | -4.55% (inactive)
Cc1ccc(S(=O)(=O)N2CCN(C)CC2)cc1C(=O)NC1CCCCC1 | -0.96% (inactive)
CCOC(=O)c1csc(CCNC(=O)c2oc3c(Cl)cc(C)cc3c2C)n1 | -3.1% (inactive)
Cc1scc(C(=O)NNC(=S)NCc2ccccc2)c1C | 0% (inactive)
CC(C)OCCCNC(=S)N1CCC(C(=O)c2ccc3c(c2)OCCO3)CC1 | -1.17% (inactive)
CC/C(=N/Nc1ccccc1)c1cnnc(SC)n1 | 8.26% (active)
CCCC(NCC(=O)Nc1ccccc1C(=O)NC1CC1)c1ccccc1 (stereo not drawn) | -0.98% (inactive)
CC1(C)C2CC=C(/C=N/NC(=O)C3CC3)C1C2 (stereo not drawn) | 7.56% (active)

SMILES | proliferation
CCC(NC(=O)c1ccccc1NC(=O)c1ccccc1)C(=O)NNC(=O)CSc1nc2ccccc2o1 (stereo not drawn) | -0.4% (inactive)
COc1ccccc1N=Cc1c(O)c2ccccc2oc1=O | 6.71% (active)
Cc1ccc(C(=O)NC(=S)Nc2ccc(N3CCOCC3)cc2)cc1 | -3.24% (inactive)
O=C(NN=Cc1ccc(N2CCOCC2)cc1)c1cc2ccccc2cc1O | -1.83% (inactive)
CN(Cc1c(F)cccc1Cl)S(=O)(=O)c1cccs1 | 0% (inactive)
O=S(=O)(Cc1nnnn1-c1ccccc1)c1ccccc1 | -0.06% (inactive)
O=C(NNC(=S)NCc1ccccc1)c1ccc(OC(F)F)cc1 | 0% (active)
Cc1cccn2c(=O)c3cc(C(=O)NCCN4CCOCC4)c(=N)n(Cc4cccnc4)c3nc12 | -6.51% (inactive)
Cc1ccc(S(=O)(=O)NCCC(=O)OCC(=O)N(C)c2ccccc2)cc1 | 1.89% (inactive)
Cc1cc(=O)oc2cc(OCC3CC(c4ccccc4Cl)=NO3)ccc12 (stereo not drawn) | -5.28% (inactive)
Cc1cc(C(=O)NNC(=S)Nc2ccccc2C)cs1 | 0% (inactive)
CC(C)Cc1oc(C(=O)O)cc1CN | -3.33% (inactive)
CC1(C)Cc2c(sc(NC(=O)C(=O)NCC3CCCO3)c2C(=O)O)CO1 (stereo not drawn) | -1.4% (inactive)
CN(C(=O)CSc1nnc(-c2n[nH]c3ccccc23)o1)c1ccccc1 | 0.29% (inactive)
Cc1ccc(NC(=O)c2ccc(S(=O)(=O)NCC3CCCO3)cc2)cc1C (stereo not drawn) | -3.24% (inactive)
C=CCn1c(=O)c(C(=O)NCc2ccc3c(c2)OCO3)c(O)c2ccccc21 | -5.37% (inactive)
CC(C)(C)N(CC#CCC(O)(c1ccccc1)C1CCCC1)CCO (stereo not drawn) | 2.2% (inactive)
CCn1c(=O)cc(SCC(=O)NCc2ccc3c(c2)OCO3)c2ccccc21 | 0.19% (inactive)
CCCn1c(C)cc(/C=C(\C#N)C(=O)OCC(=O)Nc2cc(OC)c(OC)c(OC)c2)c1C | -0.86% (inactive)
CC(C)(C)C(=O)c1cnc(Nc2ccccc2)s1 | -3.47% (inactive)
OCc1ccc(-c2ccccc2)c(-c2ccccc2)c1 | -3.43% (inactive)

SMILES | proliferation
COc1ccc(C)cc1Nc1nc(C)nc2c1oc1ccccc12 | -4.77% (inactive)
Cc1ccc(OCC(=O)NNC(=S)NCc2ccccc2)cc1 | 1.61% (inactive)
Cc1cc(NC(=O)CSc2nc3ccccc3n2CC(C)C)no1 | 7.98% (active)
O=C(CN1CCN(c2ccc(Cl)cc2)CC1)c1ccccc1 | -0.29% (inactive)
CC(C)(C)C1CCC(OC(=O)CCC(=O)Nc2ccccc2)CC1 (stereo not drawn) | 0% (inactive)
CN(CC(=O)Nc1c(Cl)cccc1Cl)C(=O)c1ccncc1 | -1.79% (inactive)
CCc1ccc(S(=O)(=O)NCC(O)COc2ccc(OC)cc2)cc1 (stereo not drawn) | 1.69% (inactive)
CCOC(=O)C1=C(C)OC(N)=C(C#N)C1c1cncc(-c2ccc(F)cc2)c1 (stereo not drawn) | -3.32% (inactive)
CC(=O)Nc1ccc(NC(=O)C(C)OC(=O)c2ccccc2C(=O)c2ccc(Cl)c([N+](=O)[O-])c2)cc1 (stereo not drawn) | -5.3% (inactive)
CCCOC1CCCN(Cc2cn(C)nc2-c2ccccc2F)C1 (stereo not drawn) | 1.33% (inactive)
Cc1c(C(=O)NCCN(C)C)oc2ccc(S(=O)(=O)N3CCCC3)cc12 | 0% (inactive)
OC1CN=C2Sc3ccccc3N2C1 (stereo not drawn) | 5.2% (active)
Cn1nc(-c2ccccc2)c2cc([N+](=O)[O-])ccc21 | 8.71% (active)
C=CCOC(=O)C1=C(C)OC(N)=C(C#N)C1c1ccc(F)cc1 (stereo not drawn) | -0.46% (inactive)
COc1cccc(NC(=O)C2CCCN(c3ncnc4c3nc3n4CCCCC3)C2)c1 (stereo not drawn) | 5.62% (inactive)
COc1ccc(-c2nnn(Cc3nc(N)nc(N4CCCCC4)n3)n2)cc1 | 8.76% (active)
O=C(c1ccc(F)cc1)c1cn(Cc2ccc(F)cc2)c2cc3c(cc2c1=O)OCCO3 | -0.71% (inactive)
CN1CCN(c2ccc(CNS(=O)(=O)c3cccc(F)c3)cc2)CC1 | -0.97% (inactive)
CSc1cccc(NC(=O)CN2C(=O)COc3ccc(S(=O)(=O)N4CCOCC4)cc32)c1 | -3.64% (inactive)
NC(=O)c1nsc(C(=O)N(CCCN2CCOCC2)C(C(=O)NC2CCCCC2)c2ccc(Cl)cc2)c1N (stereo not drawn) | 0% (inactive)
COC(=O)c1ccc(CN2CCN(CCCc3ccccc3)C(CCO)C2)cc1 (stereo not drawn) | -3.99% (inactive)

From PubChem BioAssay AID2380 (Sanford-Burnham Center for Chemical Genomics, 2010)
